Experimental data published in PubChem BioAssay (Tox21).
Where “and” joins values, the source holds several entries; their conditions need not be identical. Identical values can stand only once. Results filed as inconclusive are left out. A call without a number means that no potency is given here. Some structures have more than one record in an assay (separate samples or runs), and their calls can disagree. Calls of active or inactive are those of the source. Calls follow the shape of the dose curve; as a rule, active = well fitted inhibition curve with a large enough effect in the repeat runs; inconclusive = weak or mixed curves; inactive = flat fitted curve, though single readings scatter.

Molecular target: Voltage-gated inwardly rectifying potassium channel KCNH2 (Homo sapiens) (UniProt Q12809)
Experiment: Human Ether-a-go-go-Related Gene (hERG) channel small molecule antagonists: fluorescence cell-based qHTS assay (AID 1671200); also: nearly all actives have a fitted effect of over 50% in size
Conditions: hERG-U2OS cells, FluxOR thallium flux fluorescence; series mostly up to 76.8 µM; activity change, negative = inhibition: at the top concentration
From the text: National Center for Advancing Translational Sciences [NCATS]
U.S. Environmental Protection Agency [EPA]
National Institutes of Environmental Health Sciences [NIEHS]
National Toxicology Program [NTP]
U.S. Food and Drug Administration [FDA]
Mutations in the hERG channel cause Long QT (LQT) syndrome. LQT syndrome is a cardiac disorder which can cause ventricle arrhythmia and sudden death. Additionally, compounds which block the hERG channel can cause acquired LQT syndrome. Several FDA approved drugs have been removed from the market due to their hERG blocking activity. A cell-based hERG channel inhibition assay can be used to screen chemical compounds that inhibit hERG channel. This assay measures hERG channel activity using thallium ions as surrogate ions to measure potassium into the cells.
Tox21 Assay Protocol Summary:
hERG-U2OS cells were resuspended in culture medium and dispensed into 1536-well, black wall/clear-bottom plates at 1000cells/well/3uL using a Multidrop Combi dispenser (Thermo Fisher, Waltham, MA). After plates were incubated at 37 C overnight, 3 uL of Loading Buffer provided by FluxOR II Potassium Ion Channel Assay kit (Thermo, Carlsbad, CA) was added to each well. The assay plates were then incubated at room temperature in the dark for 1h. […] After the assay plates were incubated at room temperature for 10 min, 1 uL of Stimulus Buffer provided by FluxOR II Potassium Ion Channel Assay kit was added into each well and fluorescence intensity (480nm excitation/540nm emission) was continuously measured for 2 min at 1 second intervals using a Functional Drug Screening System (FDSS) 7000EX kinetic plate reader (Hamamatsu, Japan).
Potency is read from the fitted curve at half-maximal effect.

Sequence of Voltage-gated inwardly rectifying potassium channel KCNH2 (Homo sapiens) (Q12809 whole entry, looked up): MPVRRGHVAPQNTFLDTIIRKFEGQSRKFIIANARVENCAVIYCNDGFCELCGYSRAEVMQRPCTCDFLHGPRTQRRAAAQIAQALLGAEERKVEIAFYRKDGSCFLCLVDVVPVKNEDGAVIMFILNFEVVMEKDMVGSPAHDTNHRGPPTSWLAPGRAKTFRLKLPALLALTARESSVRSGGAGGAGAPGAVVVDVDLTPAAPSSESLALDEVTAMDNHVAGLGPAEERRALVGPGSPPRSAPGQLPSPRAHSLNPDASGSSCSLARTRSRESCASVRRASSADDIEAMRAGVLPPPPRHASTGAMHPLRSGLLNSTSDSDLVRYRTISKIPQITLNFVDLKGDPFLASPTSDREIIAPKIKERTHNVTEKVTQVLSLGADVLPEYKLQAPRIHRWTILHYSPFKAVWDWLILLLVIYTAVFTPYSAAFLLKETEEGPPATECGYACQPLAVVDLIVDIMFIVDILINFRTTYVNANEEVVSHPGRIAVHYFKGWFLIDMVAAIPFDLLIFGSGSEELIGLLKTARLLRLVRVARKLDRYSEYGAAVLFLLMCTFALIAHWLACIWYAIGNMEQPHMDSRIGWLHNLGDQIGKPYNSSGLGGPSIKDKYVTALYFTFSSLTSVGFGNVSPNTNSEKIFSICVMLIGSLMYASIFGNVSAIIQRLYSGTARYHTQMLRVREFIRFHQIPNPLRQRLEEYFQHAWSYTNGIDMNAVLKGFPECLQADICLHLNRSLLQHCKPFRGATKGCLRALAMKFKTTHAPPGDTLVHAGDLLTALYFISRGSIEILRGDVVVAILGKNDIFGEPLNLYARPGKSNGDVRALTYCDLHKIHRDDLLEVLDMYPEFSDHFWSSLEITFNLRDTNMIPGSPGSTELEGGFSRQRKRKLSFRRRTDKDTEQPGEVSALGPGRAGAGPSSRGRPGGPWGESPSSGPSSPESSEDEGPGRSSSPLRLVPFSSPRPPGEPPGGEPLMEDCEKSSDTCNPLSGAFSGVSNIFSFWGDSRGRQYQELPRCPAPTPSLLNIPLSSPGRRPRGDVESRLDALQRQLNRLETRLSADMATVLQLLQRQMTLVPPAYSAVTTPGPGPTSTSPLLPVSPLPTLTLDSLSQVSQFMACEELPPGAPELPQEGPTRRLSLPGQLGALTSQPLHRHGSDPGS

Row | SMILES | Potency | activity change, negative = inhibition
1 | Oc1ccc(OCc2ccccc2)cc1 | inactive | 
2 | COC(=O)Nc1nc2ccc(Sc3ccccc3)cc2[nH]1 | inactive | 
3 | CCCCC/C=C\C/C=C\CCCCCCCC(=O)OC |  | -2.53% (inactive)
4 | COCC(=O)O | inactive | 
5 | CCCCCCC(C)(C)S | inactive | 
6 | O=C(c1ccc(O)cc1)c1ccc(O)cc1O | inactive | 
7 | CCCCCCCCCCCCN | inactive and 12.3 µM (active) | 
8 | CC(C)Cc1ccccc1 | inactive | 
9 | CCCCC(CC)COC(=O)CCCCCCCC(=O)OCC(CC)CCCC (stereo not given) |  | -0.117% (inactive)
10 | Cn1c([N+](=O)[O-])cnc1COC(N)=O | inactive | 
11 | Clc1ccc(Cl)c(Cl)c1Cl | inactive | 
12 | C=C1CC[C@H](O)CC1=C/C=C1\CCC[C@]2(C)[C@@H]([C@H](C)/C=C/[C@H](C)C(C)C)CC[C@@H]12 | inactive | 
13 | CCC(C)C=O (stereo not given) | inactive | 
14 | S=c1nc[nH]c2nc[nH]c12 | inactive | 
15 | C=C(C)C(=O)OCCC[Si](OC)(OC)OC | inactive | 
16 | Cc1cc(O)c2c(c1)C(=O)c1cc(O)cc(O)c1C2=O | inactive | 
17 | CN(CCOc1ccc(CC2SC(=O)NC2=O)cc1)c1ccccn1 (stereo not given) | inactive | 
18 | O=[N+]([O-])C(CO)(CO)CO | inactive | 
19 | CC1CC(OC(=O)c2ccccc2O)CC(C)(C)C1 (stereo not given) |  | -9.51% (inactive)
20 | O=S(=O)(Oc1ccc(Cl)cc1Cl)c1ccccc1 | 49.8 µM (active) and 34.7 µM (active) | 

Row | SMILES | Potency | activity change, negative = inhibition
21 | CC1(C)CC(N=C=O)CC(C)(CN=C=O)C1 (stereo not given) | inactive | 
22 | CCc1ccccc1O | inactive | 
23 | CCc1ccc(O)cc1 | inactive | 
24 | CCCCCCCCCCC=CC1CC(=O)OC1=O (stereo not given) | inactive | 
25 | CC(C)(C)C1CCC(O)CC1 (stereo not given) | inactive | 
26 | O=[N+]([O-])c1cc(N(CCO)CCO)ccc1NCCO | inactive | 
27 | CC1=C(CC(=O)O)c2cc(F)ccc2/C1=C\c1ccc(S(C)=O)cc1 (stereo not given) | inactive | 
28 | O=Nc1ccc(O)cc1 | inactive | 
29 | O=S(=O)(O)CCS | inactive | 
30 | OCC#CCO | inactive | 
31 | O=c1c(-c2ccc(O)cc2)coc2cc(O)ccc12 | inactive | 
32 | O=C(O)c1cc(-c2ccccc2)nc2ccccc12 | inactive | 
33 | O=C(Oc1ccccc1)c1ccc(O)cc1 | inactive | 
34 | Cc1ccc(C(=O)O)o1 | inactive | 
35 | CC1COc2ccccc2N1C(=O)C(Cl)Cl (stereo not given) | inactive | 
36 | Clc1cc(Cl)c(Cl)cc1Cl | inactive | 
37 | Cc1cc(Cc2ccc(N)c(C)c2)ccc1N | inactive | 
38 | NC(=O)/N=N/C(N)=O | inactive | 
39 | CCCCOCCOCCOC(=O)CCCCC(=O)OCCOCCOCCCC | inactive | 
40 | CN(C)c1cccc(O)c1 | inactive | 
